Structures are written as SMILES. Out of some 340,000 compounds screened, about 1,700 (0.5%) were called active. The list comes from a sample in which actives are over-represented; it also holds similar structures and randomly drawn compounds. A number with no mark means an inactive call. No stated cut-off is given here; in the data, active means inhibition above about 40%; inactive means the rest.

In PubChem BioAssay AID504462 (Sanford-Burnham Center for Chemical Genomics, 2011) one finds inhibition data, which are given here for 90 compounds.

Sequence of Cysteine protease ATG4B (Homo sapiens) (Q9Y4P1 whole entry, looked up): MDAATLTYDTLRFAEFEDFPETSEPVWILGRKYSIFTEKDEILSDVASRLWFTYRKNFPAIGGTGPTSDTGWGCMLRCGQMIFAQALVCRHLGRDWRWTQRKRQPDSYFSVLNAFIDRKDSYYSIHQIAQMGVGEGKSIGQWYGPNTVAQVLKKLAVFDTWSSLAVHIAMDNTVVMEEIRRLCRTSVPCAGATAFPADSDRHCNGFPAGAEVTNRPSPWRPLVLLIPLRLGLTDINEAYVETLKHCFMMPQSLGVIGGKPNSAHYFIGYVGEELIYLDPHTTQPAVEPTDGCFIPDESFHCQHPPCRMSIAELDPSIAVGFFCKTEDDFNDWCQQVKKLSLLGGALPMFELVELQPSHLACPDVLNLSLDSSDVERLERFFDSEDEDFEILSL

This experiment addresses Cysteine protease ATG4B (Homo sapiens) (UniProt Q9Y4P1). Nature of the experiment: blockers of ATG4B cysteine protease activity – biochemical, fluorescence, uHTS, primary screen (AID 504462). Conditions: ATG4B cleavage of LC3-PLA2, NBD-HPC fluorescence, 1 h; at 8.33 µM; hits give high values.
Consider `O=C1CSC(=S)N1/N=C/c1ccc(O)c([N+](=O)[O-])c1`, for which the inhibition is 74.7% (active). The figure for `O=c1cc(CO)oc(C(Nc2cccc([N+](=O)[O-])c2)c2ccccn2)c1O` (stereo not given) is -12.1%; for `Cc1sc2nc(CC(N)=O)[nH]c(=O)c2c1-c1ccccc1` it is 5.21%; for `NC(=O)CSc1nnc(NC(=O)c2ccc3ccccc3c2)s1` it is 5.71%. As for `NS(=O)(=O)c1ccc(NC(=S)Nc2ccc(Br)c(Cl)c2)cc1`, the inhibition is 1.95%. For the compound `CCOc1cccc(/C=N/N2C(=O)CSC2=S)c1O`, the inhibition is -2.71%. For the compound `CCOCCCn1c(SCC(=O)Nc2cc(OC)ccc2OC)nc2ccccc2c1=O`, the inhibition is 4.76%. In the case of `Fc1ccc2[nH]c3c(N4CCN(Cc5ccc6c(c5)OCO6)CC4)ncnc3c2c1`, the inhibition was 48.4% (active).

Turning to `COc1cc2ccccc2cc1C(=O)Nc1ccccc1C`, the inhibition is -2.98%.

As for `CCc1nn(-c2cc(Oc3cccc4ccccc34)nc(-c3ccccc3)n2)c(N)c1C#N`, the inhibition is -7.41%. `CC(C)c1ccc2c(c1)c(SC(C)(C)C)c(CC(C)(C)C(=O)O)n2Cc1ccc(Cl)cc1`: the inhibition was 56.2% (active). The figure for `CCNC(=S)Nc1cccc(Cl)c1C` is -7.76%; for `CN(C(=O)c1cccc(NC(=O)Cc2ccc(NC(=O)C3CCN(C(=O)C4CCCCC4)CC3)cc2)c1)C1CCC1` it is -6.18%; for `O=C(N/N=C/c1coc2ccccc2c1=O)c1cc2ccccc2o1` it is 61.1% (active). The figure for `Cc1cc(C(=O)N/N=C/c2ccc(O)c([N+](=O)[O-])c2)c(C)n1-c1ccc(F)cc1` is 23.4%; for `O=C(CNC(=O)c1ccc(Br)o1)NCC1CCCO1` (stereo not given) it is -6.66%; for `O=C(O)c1ccccc1/C=N/Nc1ccc(S(=O)(=O)Nc2ccc(Cl)cc2)cc1[N+](=O)[O-]` it is 1.28%. The result for `O=C(O)C1=NN(c2c(F)c(F)cc(F)c2F)C(=O)CC1` reads -1.19%; that for `CCc1ccc(N(CC(=O)Nc2sc3c(c2C(=O)OC)CCCC3)S(C)(=O)=O)cc1`, -5.39%; that for `Cc1c(Cl)cccc1NC(=S)NCc1ccc2c(c1)OCO2`, 57.9% (active). Take `CCOC(=O)c1c(C)[nH]c2c1-c1ccccc1C(=O)C2=O`: the inhibition is 47% (active). The figure for `COc1ccc(OC)c2c(N)c(C#N)c(C(F)(F)C(F)(F)F)nc12` is 3.2%; for `O=C(Nc1cccc(Cl)c1N1CCOCC1)c1cccnc1` it is -5.52%; for `Cc1ccc(C)c(NC(=O)C(c2ccccc2)N2CCN(CC(=O)NC3CC3)CC2)c1` (stereo not given) it is 8.15%.

Take `C=CCN1C=C2C(=O)C(C)(OC(=O)CCc3ccccc3)C(=O)C=C2C=C1c1ccc(C#N)cc1` (stereo not given): the inhibition is -3.06%.

Regarding `COc1cccc(/C=N/Nc2ccc(S(=O)(=O)Nc3ccccc3C(=O)O)cc2[N+](=O)[O-])c1O`, the inhibition is 42.3% (active). `Cc1ccc(-c2nnn(CC(=O)N(CCO)C(C(=O)NC(C)(C)C)c3ccncc3)n2)cc1` (stereo not given): the inhibition was 3.82%. The result for `CC(Sc1nnc(-c2ccccc2F)n1C1CC1)C(N)=O` (stereo not given) reads -8.94%; that for `Cc1nc(SCC(=O)N2CC(=O)Nc3ccccc32)c2c(C)c(C)sc2n1`, 26.7%; that for `CC1CC(C)CN(C/C=C/c2ccccc2[N+](=O)[O-])C1` (stereo not given), 11.3%. On to `O=C(C(=O)N1CCc2ccccc2C1)c1c[nH]c2ccccc12`, for which the inhibition was 67% (active). The figure for `O=C1CSC(=S)N1c1ccc(Cl)c(Cl)c1` is 4.82%. The figure for `CCc1ccc(-n2c(SCc3cc(=O)n4cc(Br)ccc4n3)nc3[nH]ncc3c2=O)cc1` is -11.3%. Take `O=C(CCN1CCN(c2ccccc2)CC1)NNC(=S)Nc1ccccc1`: the inhibition was -1.44%.

With `Cc1ncc(CC(=O)n2cc(C(=O)c3cc(Cl)ccc3O)cn2)s1`, the inhibition is 80% (active). Consider `O=C(N/N=C\c1ccc(Br)cc1)c1ccc(Cn2cccn2)o1`, for which the inhibition was -3.61%. The result for `Cc1c(Cl)cccc1NC(=O)Nc1ccc(C(=O)N2CCCC2)cc1` reads 40.6% (active); that for `CCOc1ccc(NC(=O)CSc2nc3c(c(=O)n2-c2ccccc2OC)SCC3)cc1`, -6.73%.

For `O=C(COC(=O)Cn1[nH]c(=O)c2ccccc2c1=O)Nc1c(Cl)cccc1C(F)(F)F`, the inhibition was 1.19%. The figure for `COc1ccc(NC(=O)CSc2nnc(Cc3ccccc3)c(=O)n2N)cc1` is -4.35%; for `CC(C)CNc1ncnc2c1cnn2Cc1ccc(Cl)cc1` it is -1.96%; for `CC(Oc1ccc(F)cc1)C(=O)Nc1cc(S(=O)(=O)N2CCOCC2)ccc1N1CCN(C)CC1` (stereo not given) it is -5.35%.

With `O=C(NCCCO)/C(=C\C=C\c1ccccc1)NC(=O)c1ccccc1Cl`, the inhibition is -7.32%. The figure for `CCn1c(Cc2ccc(OC)cc2)nnc1SCC(=O)Nc1ccc(N2CCOCC2)cc1` is -5.02%. For the compound `O=C(Nc1ccn(CCCNCc2ccc3[nH]ccc3c2)c(=O)n1)OCc1ccccc1`, the inhibition was -8.68%.

Consider `CC1=C/C(=N\OS(=O)(=O)c2ccccc2)C=CC1=O`, for which the inhibition is -2.58%. Turning to `O=C(CN1CCOCC1)Nc1c(-c2ccccc2)c2cc(Br)ccc2[nH]c1=O`, the inhibition was 3.52%. As for `COc1ccc(C(CNCC(=O)Nc2ccccc2F)N(C)C)cc1` (stereo not given), the inhibition is 9.81%.

In the case of `O=C(CNC(=O)c1ccccc1)NCC(=O)OCc1ccc(Cl)cc1`, the inhibition was -3.69%. The result for `O=C1c2ccccc2C(=O)N1CCCCCCN1C(=O)c2ccccc2C1=O` reads 2.67%. The result for `COc1ccc(Br)cc1C(=O)NC(=S)Nc1cc(-c2nc3ccccc3[nH]2)ccc1C` reads 65% (active); that for `Cc1c(NC(=O)CCCOc2ccccc2)cccc1[N+](=O)[O-]`, -6.83%; that for `O=C1Nc2cc(Cl)c(Cl)cc2N(O)N1c1cc(Cl)cc(Cl)c1`, 42.3% (active). The result for `CCC[C@@H]1C[C@@]1(CCC)[C@@H](NC(=O)c1ccccc1)c1ccc(C(=O)OC)cc1` reads -5.7%; that for `COc1ccc(NCCc2ccccn2)cc1`, -5.58%; that for `CC1(C)Cc2cccc(OCC(=O)Nc3nccs3)c2O1`, -9.2%. With `Cc1nc2ccccc2c(C)c1C(=O)c1ccc(F)cc1`, the inhibition was -2.83%. In the case of `CC(C)(C)c1ccc(CN2C(=O)c3ccccc3S2(=O)=O)cc1`, the inhibition is 5.21%.

As for `CC(C)CCn1c(=O)c2c(nc3n2CCCN3Cc2ccccc2)n(C)c1=O`, the inhibition was 3.87%. The figure for `CC(C)(C)c1ccc(OC2=CS(=O)(=O)c3ccccc32)cc1` is 46.1% (active); for `CC(=O)c1cnc(-c2ccccc2)s1` it is -11.9%.

In the case of `O=C(Nc1nnc(SCc2c(Cl)cccc2Cl)s1)c1cccc([N+](=O)[O-])c1`, the inhibition is 7.45%. On to `O=C(COC(=O)/C(=C/c1cccs1)c1cccs1)NCc1ccccc1Cl`, for which the inhibition was 56% (active). On to `COC(=O)Cc1ccc(NC(=S)NCc2ccccc2)cc1`, for which the inhibition is 8.5%. The figure for `COc1ccc(C)cc1S(=O)(=O)N(CC(=O)Nc1cccc([N+](=O)[O-])c1)c1ccc(C)cc1` is 88.8% (active). For `CC1(C)C/C(=N/Nc2ccc([N+](=O)[O-])cc2[N+](=O)[O-])C(C)(C)O1`, the inhibition was 0.43%.

For `CCCCN(C1CCS(=O)(=O)C1)S(=O)(=O)c1ccc(C(C)C)cc1` (stereo not given), the inhibition was 6.86%.

Turning to `CC12c3ccccc3C(c3ccccc31)C1C(=O)N(Cc3cccnc3)C(=O)C12` (stereo not given), the inhibition is -4.51%. For `COc1ccc(/C=N/NC(=O)C2CC2)c(OC)c1OC`, the inhibition is -2.43%. The figure for `C/C(=N\NC(=O)CSc1nc2ccccc2c(=O)n1-c1ccccc1C)c1cccs1` is 8.49%; for `O=C(Nc1cc(S(=O)(=O)Nc2ccc(Cl)cc2)ccc1O)c1ccc(F)cc1F` it is 13.4%; for `CCc1c(O)cc2n(c1=O)-c1ccccc1C2(C)C` it is -8.25%. In the case of `COC(=O)Cc1c(-c2[nH]c3ccccc3c2CC(=O)OC)[nH]c2ccccc12`, the inhibition was 5.62%. For the compound `COc1ccc(NC(=O)C2CCC(CNc3c(N4CCCCC4)c(=O)c3=O)CC2)c(OC)c1` (stereo not given), the inhibition was 26.1%. The figure for `CC(=O)NC1(c2cccc(F)c2)CCN(CC(=O)NC(C)C)CC1` is -3.58%; for `O=C(O)CCn1cc(/C=C/C(=O)c2ccc(Cl)cc2)c(-c2cccc(Br)c2)n1` it is 53.3% (active); for `COc1ccc(NC(=O)C(CC(C)C)NS(=O)(=O)c2ccc3c(c2)CCN3C(C)=O)cc1OC` (stereo not given) it is -5.12%.

As to `Cc1cccc(NC(=S)NCCc2ccc(F)cc2)c1C`, the inhibition is 20.9%.

Consider `Cc1ccc(NC(=O)CC2S/C(=N/N=C3\CCCc4ccccc43)NC2=O)cc1` (stereo not given), for which the inhibition is 41.3% (active).

Take `COC(=O)[C@@H](NC(=O)NCc1cccc(OC)c1)C(C)C`: the inhibition was -0.62%. The result for `Cc1nc([N+](=O)[O-])nn1C12CC3CC(CC(Br)(C3)C1)C2` reads 2.28%; that for `CCCc1[nH]nc2c1C(c1ccc(Br)s1)C(C#N)=C(N)O2` (stereo not given), -2.42%. In the case of `O=C(Nc1ccc(F)c(Cl)c1)C1CCN(S(=O)(=O)c2cccnc2)CC1`, the inhibition is -11.3%. The result for `CN(Cc1ccc(F)cc1Cl)S(=O)(=O)c1cccs1` reads 11%; that for `Cc1cccc(C)c1-n1c(C)cc(/C=C2\C(=O)NN(c3ccccc3)C2=O)c1C`, 50.9% (active). Regarding `Cc1cccc(C)c1OCC(=O)NC(Cc1c[nH]c2ccccc12)C(=O)O` (stereo not given), the inhibition was 2.14%.

`CCCCCCCC1(C)NC(=O)N(CC(=O)Nc2cc(C)on2)C1=O` (stereo not given): the inhibition is -10.1%. With `CSc1ccccc1C(=O)NCc1ccccc1`, the inhibition is 5.57%. For the compound `CO/N=C/c1ccc(N2CCN(C(=O)c3cccc(Cl)c3)CC2)c([N+](=O)[O-])c1`, the inhibition was -0.58%.

As to `ClC1(Cl)CC1CSc1ncn[nH]1` (stereo not given), the inhibition was -3.17%.

What is called inhibition is the change of the read-out against control, counted positive when it falls.
